# Measured values published in publication PMC6919601, “Identification of Plasmodium dipeptidyl aminopeptidase allosteric inhibitors by high throughput screening” (PLoS ONE, 2019).
# In all, about 110,000 compounds went through this assay and about 230 (0.21%) showed an effect of 50% or more. What follows is part of a selection rich in strong results, with near analogues and random picks from the rest.
# Target: DPAP1 (Plasmodium falciparum, UniProt Q8IIJ9)
# Test: primary screen, percent inhibition; read by cleavage of a fluorogenic dipeptide substrate; higher = more effect of the substance
# Set-up: species or system P. falciparum D10 trophozoite lysates; single well
# 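Further: 30 min substrate incubation versus DMSO and 10 µM JCP410 controls.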
# Sequence of DPAP1 (Q8IIJ9 whole entry, looked up): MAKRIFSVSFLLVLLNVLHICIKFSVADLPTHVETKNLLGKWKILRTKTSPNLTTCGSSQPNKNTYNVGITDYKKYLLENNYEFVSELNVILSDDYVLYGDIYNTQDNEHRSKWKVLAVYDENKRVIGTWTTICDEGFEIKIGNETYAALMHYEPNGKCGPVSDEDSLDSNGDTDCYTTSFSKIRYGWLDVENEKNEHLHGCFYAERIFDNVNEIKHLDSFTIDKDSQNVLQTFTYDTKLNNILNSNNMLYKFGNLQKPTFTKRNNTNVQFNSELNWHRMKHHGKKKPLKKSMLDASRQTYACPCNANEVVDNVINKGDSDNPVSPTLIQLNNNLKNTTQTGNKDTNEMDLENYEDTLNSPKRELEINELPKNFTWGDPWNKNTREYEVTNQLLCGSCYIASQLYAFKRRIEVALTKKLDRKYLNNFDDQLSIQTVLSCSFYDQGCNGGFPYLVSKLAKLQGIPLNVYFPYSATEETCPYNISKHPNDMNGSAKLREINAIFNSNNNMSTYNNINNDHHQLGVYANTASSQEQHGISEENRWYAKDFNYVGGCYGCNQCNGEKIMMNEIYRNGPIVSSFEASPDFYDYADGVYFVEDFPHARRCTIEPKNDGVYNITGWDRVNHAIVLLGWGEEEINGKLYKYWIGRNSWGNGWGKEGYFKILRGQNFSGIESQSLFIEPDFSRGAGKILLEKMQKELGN
row,Structure (SMILES),% Inhibition @ 10 uM
1,O=C1C(Nc2cccc(O)c2)=C(N2CCCCC2)C(=O)c2ccccc21,0.162%
2,COc1cc(CN2CCc3c([nH]c4ccccc34)C2)cc2c1OCO2,-5.11%
3,N#Cc1ccc(-c2cccnc2)nc1SCc1ccccc1,61.4%
4,CCCC(=O)n1nc2c3c(cccc31)C(=O)c1ccccc1-2,-2.75%
5,C=CCOc1ccc(C(=O)C2=C(O)C(=O)N(c3ccccn3)C2c2ccc(F)cc2)cc1 (centres unmarked),2.86%
6,CC1(C)CC2=NC3=C(C(=O)CC(C)(C)C3)C(c3cc(Cl)c(O)c(Cl)c3)C2=C(O)C1 (centres unmarked),13.2%
7,CN(C)c1ccc(NC(=O)NC2CCCCC2)cc1,-12.2%
8,CCOC(=O)c1sc(-c2ccccc2)nc1O,66.9%
9,CC(=O)Nc1ccc(Oc2cccc(Oc3ccc(NC(C)=O)cc3)c2)cc1,-6.02%
10,Cc1[nH]c2ccccc2c1CCNC(=S)NC(C)(C)C,-0.431%
11,N#Cc1c(C(F)(F)F)cc(-c2cccs2)nc1SCC(=O)N1CCOCC1,72.6%
12,CNC(=O)/C(C#N)=C/c1c(Oc2cc(C)ccc2C(C)C)nc2ccccn2c1=O,17%
13,CN(CC(=O)NC1CCCCCC1)S(=O)(=O)c1ccc(F)cc1,3.17%
14,COc1ccc(OC)c(-n2cc(-c3ccccc3)nc2SC)c1,4.49%
15,CNS(=O)(=O)c1cn(CC(=O)NCc2ccccn2)cc1S(=O)(=O)NC,-7.87%
16,CC(C)CCn1nnc2sc3c(c2c1=O)CCC(C)C3 (centres unmarked),-6.78%
17,CN1C(=O)c2ccccc2C(C(=O)NCCN2CCc3ccccc3C2)C1c1cn(C)c2ccccc12 (centres unmarked),-7.27%
18,COc1cc(C2NCCc3c2[nH]c2ccccc32)ccc1OC(C)C (centres unmarked),1.02%
19,COc1ccc(-c2coc3cc(OC)ccc3c2=O)c(O)c1,62.1%
20,O=c1oc2c3c(c(Cl)cc2c2c1CCCC2)OCN(Cc1ccco1)C3,4.13%
21,Oc1cc(-c2ccccc2)nc2nc(Cc3ccccc3)nn12,0.795%
22,O=C(NCC1CCCO1)C1CCCN(S(=O)(=O)N2CCC3(CC2)OCCO3)C1 (centres unmarked),-1.67%
23,Cc1cc(C)c(C#N)c(SCc2ccccc2F)n1,40.7%
24,COc1ccccc1CNC(=O)c1noc2c1CSc1ccccc1-2,62.7%
25,Cc1ccc(C2CC(=O)N3CN(C4CCCCC4)CSC3=C2C#N)cc1 (centres unmarked),25.9%

row,Structure (SMILES),% Inhibition @ 10 uM
1,COc1ccc(-n2c(SCC(=O)N3CCOCC3)nc3sc4c(c3c2=O)CCC4)cc1,9.91%
2,COCCNC(=O)CCN1C(=O)c2ccccc2Sc2ncccc21,-2.97%
3,COc1ccc(C(=O)CCN(C)C)cc1,3.82%
4,O=C1c2ccccc2C(=O)N1CNc1ccc(Cl)c(Cl)c1,-1.17%
5,CCOC(=O)N1CCN(c2ccc(/C=C(\C#N)c3nc4ccccc4s3)o2)CC1,4.67%
6,CCn1nc(C)c(C(=O)Nc2ccn(Cc3ccccc3)n2)c1C,3.21%
7,O=C(c1ccccn1)c1conc1C(=O)c1cccs1,1.82%
8,Cc1cc(C)c(C#N)c(S)n1,89.9%
9,CCOc1ccccc1C(=O)Nc1ccc(C(C)=O)cc1,-7.23%
10,c1ccc(-c2nc3c4cnn(-c5ccccc5)c4ncn3n2)cc1,-6.09%
11,COc1ccc(CN2CCN(Cc3cccc(F)c3)CC2)c(OC)c1OC,5.99%
12,CCOc1ccc(/C=C(\NC(=O)c2ccc(C)cc2)C(=O)Nc2cccc(O)c2)cc1,4.67%
13,O=C1/C(=C/c2ccc(F)cc2)CCC1C1CCCC1 (centres unmarked),23.4%
14,COCCCNC(=O)c1noc2c1COc1ccccc1-2,84.2%
15,C1CCN(CCCNC2C3CC4CC(C3)CC2C4)C1 (centres unmarked),-0.192%
16,CCOc1ccc2c(=O)c(Oc3ccccc3)c(C(F)(F)F)oc2c1,-4.21%
17,Cc1cc(C)c(C#N)c(SCc2ccccn2)n1,66.4%
18,COc1ccc(CN(Cc2ccccc2)S(=O)(=O)c2ccc(-n3cnnn3)c(C)c2)cc1,2.08%
19,COc1ccc(CNC(=O)Cn2ncn3cccc3c2=O)cc1,-5.15%
20,N#CC1=C2SCN(Cc3ccccc3)CN2C(=O)CC1c1cccs1 (centres unmarked),40.5%
21,CSc1ccc(CN2CCN(c3cccc(Cl)c3)CC2)cc1,0.847%
22,COc1ccc(N2CCN(C(=O)CN(C)S(=O)(=O)c3ccc(C)cc3)CC2)cc1,-5.35%
23,OC1CCCN(Cc2ccc(OC(F)(F)F)cc2)C1 (centres unmarked),1.62%
24,C1=C(c2ccc3c(c2)c2c4n3CCN(Cc3ccccc3)C4CCC2)C2CCN1CC2 (centres unmarked),70.5%
25,N#CC1=C(N)SC(N)=C(C#N)C1c1c(Cl)cccc1Cl,28.7%
